Among all 1,500 compounds or so, about 390 (26%) were called active. No rule for the calls is given here. Only a sample is shown. Where a call stands in place of a potency, no number is given. Potency and affinity values are given separately.
What follows are compounds tested against Histone-lysine N-methyltransferase NSD2 (Homo sapiens) (UniProt O96028) (assay: blockers of NSD2 H4 peptide methylation – biochemical, AlphaScreen, cherry-picked samples, dose response (AID 1053173)). Settings: 120 min; series mostly up to 10 µM.
Histone-lysine N-methyltransferase NSD2 (Homo sapiens), sequence (O96028 whole entry, looked up): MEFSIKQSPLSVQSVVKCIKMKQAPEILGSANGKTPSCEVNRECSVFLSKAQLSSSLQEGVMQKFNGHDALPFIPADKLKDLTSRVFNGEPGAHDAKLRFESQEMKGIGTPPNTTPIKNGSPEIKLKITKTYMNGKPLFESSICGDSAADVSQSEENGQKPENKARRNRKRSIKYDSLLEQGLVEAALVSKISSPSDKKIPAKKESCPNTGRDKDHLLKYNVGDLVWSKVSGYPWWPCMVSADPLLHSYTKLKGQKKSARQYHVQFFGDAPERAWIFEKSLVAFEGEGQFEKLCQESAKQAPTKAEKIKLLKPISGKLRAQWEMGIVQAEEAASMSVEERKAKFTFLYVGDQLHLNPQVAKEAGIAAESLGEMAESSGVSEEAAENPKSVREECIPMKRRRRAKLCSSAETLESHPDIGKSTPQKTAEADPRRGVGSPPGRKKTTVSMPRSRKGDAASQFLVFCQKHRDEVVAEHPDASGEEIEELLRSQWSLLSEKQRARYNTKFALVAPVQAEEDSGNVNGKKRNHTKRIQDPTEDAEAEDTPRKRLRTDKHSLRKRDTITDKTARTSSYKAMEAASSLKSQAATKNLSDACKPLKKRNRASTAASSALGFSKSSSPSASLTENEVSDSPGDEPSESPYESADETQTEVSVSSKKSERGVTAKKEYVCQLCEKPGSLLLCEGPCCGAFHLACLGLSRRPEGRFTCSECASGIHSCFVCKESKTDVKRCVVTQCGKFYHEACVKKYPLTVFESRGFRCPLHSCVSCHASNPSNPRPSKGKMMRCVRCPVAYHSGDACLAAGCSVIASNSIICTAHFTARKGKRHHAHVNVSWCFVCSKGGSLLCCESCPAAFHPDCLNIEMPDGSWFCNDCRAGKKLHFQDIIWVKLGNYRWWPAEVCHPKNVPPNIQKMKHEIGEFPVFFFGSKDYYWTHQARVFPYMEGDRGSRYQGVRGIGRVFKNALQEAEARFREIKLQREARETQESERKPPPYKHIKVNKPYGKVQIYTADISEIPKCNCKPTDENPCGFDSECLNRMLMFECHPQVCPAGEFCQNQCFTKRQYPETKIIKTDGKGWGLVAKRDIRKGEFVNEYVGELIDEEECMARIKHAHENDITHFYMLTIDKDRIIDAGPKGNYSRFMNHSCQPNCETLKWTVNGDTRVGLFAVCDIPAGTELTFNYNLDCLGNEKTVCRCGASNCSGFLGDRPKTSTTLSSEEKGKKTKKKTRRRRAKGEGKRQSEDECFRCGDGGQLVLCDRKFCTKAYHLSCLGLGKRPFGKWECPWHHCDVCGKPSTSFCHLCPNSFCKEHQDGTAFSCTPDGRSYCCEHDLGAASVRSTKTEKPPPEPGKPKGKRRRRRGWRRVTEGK
In the case of `CCN1CCCC1CNC(=O)c1ccc2c(c1)N(Cc1cccc(Cl)c1)C(=O)c1ccccc1S2(=O)=O` (stereo not drawn), the outcome is reported as “inactive”. `COC(=O)c1sc(S(=O)(=O)Nc2ccc(C)c(C)c2)c(C(=O)OC)c1C` was tested, and the outcome was “inactive”. In the case of `COc1cc2c(oc(=O)c3cc(C)cc(OC)c32)c2c(C3OC(C)C(O)C(C)(O)C3O)ccc(O)c12` (stereo not drawn), the outcome is reported as “inactive”. With `COc1cccc(C2c3c(oc4ccccc4c3=O)C(=O)N2CCCN(C)C)c1OC` (stereo not drawn) the outcome was “inactive”. In the case of `Cc1[nH][nH]c(=O)c1C(c1ccc2c(c1)OCO2)c1c(C)[nH][nH]c1=O`, the outcome is reported as “inactive”. For `Cc1cccc(C)c1NC(=S)N(CCCN1CCN(C)CC1)Cc1cccs1`, the outcome was “inactive”. With `O=C(Cc1ccc(Br)cc1)Nc1ncc([N+](=O)[O-])s1` the outcome was “inactive”. For `O=C(COC(=O)c1ccc([N+](=O)[O-])s1)Nc1ccccc1`, the outcome was “inactive”. For `Cc1ccc2[nH]c3c(c2c1)CN(C(=O)CN(C)CC1OCCO1)CC3`, the outcome was “inactive”. `CN1CCCCCC1=Nc1ccc([N+](=O)[O-])cc1` was tested, and the outcome was “inactive”. In the case of `N#Cc1ccc(CSc2ncccn2)cc1`, the outcome is reported as “inactive”. In the case of `COc1ccc2ccccc2c1C1CC(=O)N2CN(C)CSC2=C1C#N` (stereo not drawn), the outcome is reported as “inactive”. `Cc1cccc(C(=O)Nc2cccc(-c3cnc4ccccc4n3)c2)c1` was tested, and the outcome was “inactive”. With `C/C(=N\O)C(C)Oc1ccc(Cl)cc1` (stereo not drawn) the outcome was “inactive”. `NC(=O)c1oc2ccc(Cl)cc2c1N` was tested, and the outcome was “inactive”. In the case of `CCc1ccc(N2CN=c3s/c(=C\c4ccccc4)c(=O)n3C2)cc1`, the outcome is reported as “inactive”. In the case of `CCN1CCN(Cc2nc(N)nc(Nc3ccc(C)c(C)c3)n2)CC1`, the outcome is reported as “inactive”. `CSc1nnc2c(n1)OC=Nc1ccccc1-2` was tested, and the outcome was “inactive”. With `COc1ccc(C2N(C(=O)C(F)(F)F)C(C)CN2S(=O)(=O)c2ccc(C)cc2)cc1` (stereo not drawn) the outcome was “inactive”. In the case of `Nc1ccc(N(CCO)CCO)cc1`, the outcome is reported as “inactive”. For `O=C(CSCC(=O)N1CCOCC1)Nc1nc(-c2ccccc2)cs1`, the outcome was “inactive”. For `Cc1cccc(NC(=O)CCN2CCCCC2)c1`, the outcome was “inactive”. In the case of `O=C(OC(C(=O)NC1CCCCC1)c1ccccn1)c1cccs1` (stereo not drawn), the outcome is reported as “inactive”. With `C/C(NCCc1ccccc1)=C1/CCOC1=O` the outcome was “inactive”. For `COC(=O)c1ccc(/C=N/N2CCN(Cc3ccccc3)CC2)cc1`, the outcome was “inactive”. `CCCCCCCCn1cnc2c(N)c(C)c(C)cc21` was tested, and the outcome was “inactive”. In the case of `Cc1cc(Cl)cc(Br)c1OCCCN1C(=O)NC(C)(C)C1=O`, the outcome is reported as “inactive”. For `CC(=O)C1=C(O)C(=O)N(Cc2cccnc2)C1c1ccccc1` (stereo not drawn), the outcome was “inactive”. In the case of `Cc1ccc(OCc2cnc(Cl)s2)c(C)c1`, the outcome is reported as “inactive”. For `CC(=O)N=Cc1c(C)c(C#N)c(=O)n(C)c1O`, the outcome was “inactive”. `Oc1cccc(NC(=S)N=Nc2c(O)[nH]c3ccc(Br)cc23)c1` was tested, and the outcome was “inactive”. `CCOc1ccc2nc(SCC(=O)NCc3ccco3)sc2c1` was tested, and the outcome was “inactive”. `N#Cc1c(NC(=O)c2ccncc2)sc2c1CCC2` was tested, and the outcome was “inactive”. With `COC(=O)N/N=C1/C/C(=N\NC(=O)OC)c2ccccc21` the outcome was “inactive”. In the case of `COc1cc(OC)nc(NC2OC(=O)c3ccccc32)n1` (stereo not drawn), the outcome is reported as “inactive”. With `CC(CS(=O)(=O)c1ccc2c(c1)NC(=O)CS2)C(=O)NCc1ccccc1Cl` (stereo not drawn) the outcome was “inactive”. `Cc1cccc(/C=N/NC(=O)C(C)Nc2cccc3ccccc23)n1` (stereo not drawn) was tested, and the outcome was “inactive”. In the case of `CC(Nc1cccc2ccccc12)C(=O)N/N=C/c1ccccn1` (stereo not drawn), the outcome is reported as “inactive”. With `Cc1ccc(Cl)cc1NC(=O)C[n+]1ccc(Cc2ccc([N+](=O)[O-])cc2)cc1` the outcome was “inactive”. In the case of `O=C(CSc1nnc(-c2ccccc2O)o1)NC1CCCCC1`, the outcome is reported as “inactive”. `O=C(O)CN1C(=O)/C(=C\c2cccc(OCc3ccc(F)cc3)c2)SC1=S` was tested, and the outcome was “inactive”. `Cc1cccc(C)c1NC(=O)c1c[nH]c2ccccc12` was tested, and the outcome was “inactive”. In the case of `O=C1/C(=C/c2ccccc2)CN(C(=O)CCN2CCOCC2)C/C1=C\c1ccccc1`, the outcome is reported as “inactive”. In the case of `O=Cc1ccc(OC(=O)C2CC(=O)N(c3ccc(F)cc3)C2)cc1` (stereo not drawn), the outcome is reported as “inactive”. `Cc1ccc(NC(=O)C[n+]2ccn(C3=C([O-])c4ccccc4C3=O)c2)cc1` was tested, and the outcome was “inactive”. With `Cc1c(C(=O)NC(C)C)oc2c1-c1[nH]ncc1CC2` the outcome was “inactive”. `O=C(Nc1nnc(SCc2ccc(F)cc2)s1)c1ccccn1` was tested, and the outcome was “inactive”. In the case of `c1ccc(CN2CCN(c3nc(-c4ccccc4)nc(-n4ccnc4)n3)CC2)cc1`, the outcome is reported as “inactive”. In the case of `O=C1NC(NS(=O)(=O)c2ccccc2)(C(F)(F)F)C(=O)N1c1cccc(Cl)c1` (stereo not drawn), the outcome is reported as “inactive”. In the case of `CC(C)Sc1nnc([C@H](Cc2c[nH]c3ccccc23)NC(=O)OC(C)(C)C)o1`, the outcome is reported as “inactive”. `O=[N+]([O-])c1cccc(NC(=S)N2CCOCC2)c1` was tested, and the outcome was “inactive”. In the case of `NS(=O)(=O)c1ccc(CNC(=O)CCCSc2ccccc2)cc1`, the outcome is reported as “inactive”. For `Cc1cc(C)nc(NS(=O)(=O)c2ccc(NC(=O)c3ccccc3Br)cc2)n1`, the outcome was “inactive”. For `CCNC(=O)Cc1ccc(NS(=O)(=O)c2ccc(F)cc2)cc1`, the outcome was “inactive”. `O=S(=O)(Nc1cc(Sc2cccc3cccnc23)c(O)c2ccccc12)c1ccccc1` was tested, and the outcome was “inactive”. In the case of `CCOC(=O)c1cc(S(=O)(=O)Nc2ccc(OC)cc2OC)cn1C`, the outcome is reported as “inactive”. For `O=C1NC2=C(CCc3ccccc32)C(c2ccccc2)N1` (stereo not drawn), the outcome was “inactive”. `Cc1cccn2c(=O)c3cc(C(=O)NCCCn4ccnc4)n(C)c3nc12` was tested, and the outcome was “inactive”. With `CCOc1cc(C(=O)NCC(=O)N2CCC3(CC2)NCCc2[nH]cnc23)cc(OCC)c1OCC` the outcome was “inactive”. `O=[N+]([O-])c1ccc(N/N=C/c2cccs2)nc1` was tested, and the outcome was “inactive”. For `CCOc1ccc(N)cc1OC`, the outcome was “inactive”. For `CCN(CC)CCNC(=O)c1cccc(NC(=O)C(=O)c2cc(Br)ccc2NC(C)=O)c1`, the outcome was “inactive”. `O=C(/C=C/c1ccc(Cl)cc1Cl)NCc1ccco1` was tested, and the outcome was “inactive”. In the case of `CC1Cc2ccccc2N1C(=O)COc1cccc(-n2cnnn2)c1` (stereo not drawn), the outcome is reported as “inactive”. In the case of `COc1ccc(CNC(=O)CN(c2ccc(C)cc2)S(=O)(=O)c2c(C)noc2C)cc1`, the outcome is reported as “inactive”. `Cc1cc(F)c(F)c(C(=O)N2C(C)CCCC2C)c1Cl` (stereo not drawn) was tested, and the outcome was “inactive”. `CC1(C)Cc2cccc(OCC(=O)O)c2O1` was tested, and the outcome was “inactive”. With `Cc1cc(=O)n(-c2ccc3ccccc3n2)[nH]1` the outcome was “inactive”. In the case of `COc1ccc2nc(NC(=O)CS(=O)(=O)c3ccc(C)cc3)sc2c1`, the outcome is reported as “inactive”. In the case of `COc1ccc(N2C(=O)C3C(C2=O)C(C(=O)c2ccc(Cl)cc2)N2CCCC32)cc1` (stereo not drawn), the outcome is reported as “inactive”. With `COc1ccc(CCCc2n[nH]c(=S)n2C)cc1C` the outcome was “inactive”. `CCOc1ccc(NC(=O)CSc2nnc(C34CC5CC(CC(C5)C3)C4)n2C)cc1` was tested, and the outcome was “inactive”. For `CCN(CC)CCNC(=O)CN1C(=O)COc2ccc(S(=O)(=O)N3CCOCC3)cc21`, the outcome was “inactive”. In the case of `Cc1ccc(Cl)cc1N1CCN(C(=O)c2ccc3nc[nH]c3c2)CC1`, the outcome is reported as “inactive”. For `CCOc1ccc(NC(=O)CSc2nc3ccccc3c(=O)n2CCCC(=O)N2CCCC2)cc1`, the outcome was “inactive”. `O=C(O)CN1C(=O)/C(=C/c2ccc(SCc3ccccc3)o2)SC1=S` was tested, and the outcome was “inactive”. `O=C1Cc2ccccc2C(=O)N1c1ccccc1` was tested, and the outcome was “inactive”. In the case of `CN1/C(=N\O)c2cccc3cccc1c23`, the outcome is reported as “inactive”. In the case of `Clc1ccc(C2=CSC3=Nc4cccc5cccc(c45)N23)cc1`, the outcome is reported as “inactive”. For `Cc1nn(CC(=O)Nc2nnc(C(C)C)s2)c(=O)c2ccccc12`, the outcome was “inactive”. With `Cc1cccc(Nc2nnc(-c3ccc(N4CCOCC4)c([N+](=O)[O-])c3)c3ccccc23)c1` the outcome was “inactive”. In the case of `CC(C)(C)c1[nH]nc2c1C(c1ccoc1)C(C#N)=C(N)O2` (stereo not drawn), the outcome is reported as “inactive”. With `Fc1ccc(CNc2nc(-c3cccnc3)nc3ccccc23)cc1` the outcome was “inactive”. `COC1=CC(=O)C(OC)=C(OC)C1=O` was tested, and the outcome was “inactive”. For `N#CCC(=O)c1sccc1-n1cccc1`, the outcome was “inactive”. `CNC(=O)c1ccc(-c2cc(C(F)(F)F)nn2C)s1` was tested, and the outcome was “inactive”. For `O=C(O)c1ccc2c(c1)C(=O)N(c1cccc(C(=O)/C=C/c3ccccc3)c1)C2=O`, the outcome was “inactive”. With `Cc1[nH]n(-c2ccccc2)c(=O)c1C(c1ccc(C(=O)O)cc1)c1c(C)[nH]n(-c2ccccc2)c1=O` the outcome was “inactive”. `Cc1ccnc(-n2c(CCN3C(=O)c4ccccc4C3=O)nc3ccccc3c2=O)c1` was tested, and the outcome was “inactive”. `CC1CCCCN1C(=O)CCNC(=O)Cn1cnc2ccccc2c1=O` (stereo not drawn) was tested, and the outcome was “inactive”. `CCN(CC)C(=O)C1CCCN(Cc2ccc(OC)c(C)c2C)C1` (stereo not drawn) was tested, and the outcome was “inactive”. With `Cc1cc2nn(-c3cccc4ccccc34)nc2cc1NC(=O)c1cccs1` the outcome was “inactive”. `COc1ccc(-c2nn(-c3ccccc3)cc2C(=O)Nc2ccc(C(=O)O)cc2)cc1` was tested, and the outcome was “inactive”. In the case of `CC(=NO)c1cc(Br)c2cccc3c2c1CC3`, the outcome is reported as “inactive”. With `Cc1ccc(/C=C2/SC(=O)NC2=S)o1` the outcome was “inactive”. For `CC1(C)C2CCC1(C)C(OC(=O)CSc1nc(N)cc(=O)[nH]1)C2` (stereo not drawn), the outcome was “inactive”. For `Cc1c(C(=O)c2no[n+]([O-])c2C(=O)c2cnn(C)c2C)cnn1C`, the outcome was “inactive”. In the case of `COc1ccc(N/C=C2\CCc3ccccc3C2=O)cc1`, the outcome is reported as “inactive”. With `COc1ccc(NC2=CC(c3cccc(OC)c3)N(c3ccc(OC)cc3)C2=O)cc1` (stereo not drawn) the outcome was “inactive”. `CCOc1ccc(NC(=O)CN(c2cccc(C(F)(F)F)c2)S(C)(=O)=O)cc1` was tested, and the outcome was “inactive”. In the case of `COc1ccc(Nc2oc(COc3ccccc3OC)nc2C#N)cc1`, the outcome is reported as “inactive”. With `c1coc(CNCCCN2CCOCC2)c1` the outcome was “inactive”. In the case of `O=C(CN1CCC(C(=O)c2ccc3c(c2)OCCO3)CC1)NCc1ccccc1`, the outcome is reported as “inactive”. For `COc1cccc(CN(C)C(=O)c2cc(COc3c(F)cccc3F)on2)c1`, the outcome was “inactive”. `Cc1ccccc1Nc1nc(N)nc(CSc2nnc3sc4ccccc4n23)n1` was tested, and the outcome was “inactive”. For `COc1cc2sc(C)nc2c2ccccc12`, the outcome was “inactive”. With `Cc1ccc(Cn2c(SCC(=O)N3CC(=O)Nc4ccccc43)nc3ccccc3c2=O)cc1` the outcome was “inactive”. `CCN1CCN(c2ncnc3scc(-c4ccc(OC)cc4)c23)CC1` was tested, and the outcome was “inactive”. For `O=C(O)C1CC(c2ccccc2F)=NO1` (stereo not drawn), the outcome was “inactive”. With `Cc1cc(C)cc(-n2c(C)nc3cc(C(=O)O)ccc32)c1` the outcome was “inactive”. For `O=C(CSc1ccc(Cl)cc1)Nc1cc(-c2nc3ncccc3o2)ccc1Cl`, the outcome was “inactive”. With `COCCCNC1=C(Cl)C(=O)c2ccccc2C1=O` the outcome was “inactive”. With `CC(C)(C)CN1CCNC(=O)C1CC(=O)N1CCC(C(=O)N2CCOCC2)CC1` (stereo not drawn) the outcome was “inactive”.

From PubChem BioAssay AID1053173 (Broad Institute, 2014)
